Assay results as given in the supplement of paper PMC8728848.
Many of the other results were omitted from the sample, so the strongest signals are more common in it than they were.

Columns and labels:
Test in all cases: glycan array binding signal (z-score within array); higher = stronger binding
Settings in all cases: glycan notation: IUPAC condensed, linker removed
Fuc(a1-2)Gal(b1-3)GalNAc = target: Fuc(a1-2)Gal(b1-3)GalNAc
Method in brief: (§1)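 The binding signal is a Z-score computed within each array and averaged over linkers. Arrays of the same protein sequence at different concentrations or buffers were also averaged together. Data originate from 3228 arrays in the Consortium for Functional Glycomics database, kept only where the protein sequence was available.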

[1] = target: Fuc(a1-2)Gal(b1-3)GalNAc(a1-3)[Fuc(a1-2)]Gal(b1-4)Glc
Method in brief: as §1

[2] = target: Fuc(a1-2)Gal(b1-3)GalNAc(b1-4)[Neu5Ac(a2-3)]Gal(b1-4)Glc
Method in brief: as §1

[3] = target: Fuc(a1-2)Gal(b1-3)[Fuc(a1-4)]GlcNAc
Method in brief: as §1

[4] = target: Fuc(a1-2)Gal(b1-3)[Fuc(a1-4)]GlcNAc(b1-3)[Gal(b1-4)GlcNAc(b1-6)]Gal(b1-4)Glc
Method in brief: as §1

[5] = target: Fuc(a1-2)Gal(b1-4)[Fuc(a1-3)]GlcNAc(b1-2)Man(a1-3)[Fuc(a1-2)Gal(b1-4)[Fuc(a1-3)]GlcNAc(b1-2)Man(a1-6)]Man(b1-4)GlcNAc(b1-4)GlcNAc
Method in brief: as §1

[6] = target: Fuc(a1-2)Gal(b1-4)[Fuc(a1-3)]GlcNAc(b1-3)Gal(b1-4)[Fuc(a1-3)]GlcNAc(b1-3)Gal(b1-4)[Fuc(a1-3)]GlcNAc
Method in brief: as §1

[7] = target: Fuc(a1-2)[GalNAc(a1-3)]Gal(b1-4)GlcNAc
Method in brief: as §1

[8] = target: Fuc(a1-3)[Gal(b1-4)]GlcNAc(b1-3)GalNAc
Method in brief: as §1

[9] = target: Gal(a1-3)Gal(b1-3)[Fuc(a1-4)]GlcNAc(b1-2)Man(a1-3)[Gal(a1-3)Gal(b1-3)[Fuc(a1-4)]GlcNAc(b1-2)Man(a1-6)]Man(b1-4)GlcNAc(b1-4)GlcNAc
Method in brief: as §1

Gal(a1-3)Gal(b1-4)Glc = target: Gal(a1-3)Gal(b1-4)Glc
Method in brief: as §1

[10] = target: Gal(a1-3)Gal(b1-4)GlcNAc(b1-3)GalNAc
Method in brief: as §1

[11] = target: Gal(a1-3)[Gal(a1-4)]Gal(b1-4)GlcNAc
Method in brief: as §1

Gal(a1-4)Gal(b1-4)GlcNAc = target: Gal(a1-4)Gal(b1-4)GlcNAc
Method in brief: as §1

Gal(a1-4)GlcNAc = target: Gal(a1-4)GlcNAc
Method in brief: as §1

[12] = target: Gal(b1-3)GalNAc(a1-3)[Fuc(a1-2)]Gal(b1-4)Glc
Method in brief: as §1

Gal(b1-3)GlcNAc = target: Gal(b1-3)GlcNAc
Method in brief: as §1

[13] = target: Gal(b1-3)GlcNAc(b1-3)Gal(b1-4)GlcNAc
Method in brief: as §1

[14] = target: Gal(b1-4)GlcNAc(b1-2)Man(a1-3)[Gal(b1-4)GlcNAc(b1-2)Man(a1-6)]Man(b1-4)GlcNAc(b1-4)GlcNAc
Method in brief: as §1

[15] = target: Gal(b1-4)GlcNAc(b1-2)Man(a1-6)[GlcNAc(b1-2)Man(a1-3)]Man(b1-4)GlcNAc(b1-4)GlcNAc
Method in brief: as §1

Gal3S(b1-4)Glc6S = target: Gal3S(b1-4)Glc6S
Method in brief: as §1

GalNAc(a1-3)Gal = target: GalNAc(a1-3)Gal
Method in brief: as §1

GalNAc(b1-3)GalNAc = target: GalNAc(b1-3)GalNAc
Method in brief: as §1

GalNAc(b1-4)GlcNAc = target: GalNAc(b1-4)GlcNAc
Method in brief: as §1

[16] = target: GlcNAc(a1-4)Gal(b1-3)GlcNAc
Method in brief: as §1

[17] = target: GlcNAc(b1-2)Gal(b1-3)GalNAc
Method in brief: as §1

[18] = target: GlcNAc(b1-2)Man(a1-3)[GlcNAc(b1-2)Man(a1-6)]Man(b1-4)GlcNAc(b1-4)GlcNAc
Method in brief: as §1

Kdn(a2-3)Gal(b1-3)GlcNAc = target: Kdn(a2-3)Gal(b1-3)GlcNAc
Method in brief: as §1

[19] = target: Kdn(a2-3)Gal(b1-4)[Fuc(a1-3)]GlcNAc
Method in brief: as §1

Kdn(a2-6)Gal(b1-4)GlcNAc = target: Kdn(a2-6)Gal(b1-4)GlcNAc
Method in brief: as §1

[20] = target: Man(a1-2)Man(a1-2)Man(a1-6)[Man(a1-3)]Man
Method in brief: as §1

Man(a1-2)Man(a1-3)Man = target: Man(a1-2)Man(a1-3)Man
Method in brief: as §1

Man(a1-3)[Man(a1-6)]Man = target: Man(a1-3)[Man(a1-6)]Man
Method in brief: as §1

[21] = target: Man(a1-3)[Man(a1-6)]Man(a1-6)[Man(a1-3)]Man
Method in brief: as §1

[22] = target: Neu5Ac(a2-3)Gal(b1-4)[Fuc(a1-3)]GlcNAc(b1-3)GalNAc
Method in brief: as §1

Neu5Ac(a2-6)Gal = target: Neu5Ac(a2-6)Gal
Method in brief: as §1

[23] = target: Neu5Ac(a2-6)Gal(b1-4)GlcNAc(b1-3)GalNAc
Method in brief: as §1

Neu5Ac(a2-6)GalNAc = target: Neu5Ac(a2-6)GalNAc
Method in brief: as §1

[24] = target: Neu5Ac(a2-6)GlcNAc(b1-4)GlcNAc
Method in brief: as §1

Neu5Ac(a2-8)Neu5Ac = target: Neu5Ac(a2-8)Neu5Ac
Method in brief: as §1

[25] = target: Neu5Ac(a2-8)Neu5Ac(a2-3)[GalNAc(b1-4)]Gal(b1-4)Glc
Method in brief: as §1

B1: AcfC (Vibrio cholerae), Q57410 (protein)
chain: MKSKNRFLLISLLSFSTSVFADVNLYGPGGPHVPLIKVAESFEKSQSKRVNITFGPQATWNDKAKKNADILFGASEHSALAIAEGHSERFSKFNIHPVFMREAIILVKKGNPKNIKGMADLLKPGIGIVVNDGAGVSNTSGTAVWEDSVGRMKNVEKLQAFRSNIHVFAPNSGSARKAFVDGEDIDAWITWVDWAIANPTIGDMVRMEDEYRIYRDFNVVLAKNPSSEAIDFFDYLTKSKDAEAIFQHYGWFK
- glycan array binding signal (z-score) (Fuc(a1-2)Gal(b1-3)GalNAc): 0.244
- glycan array binding signal (z-score) [1]: -1.2
- glycan array binding signal (z-score) [2]: -0.09
- glycan array binding signal (z-score) [3]: 3.03
- glycan array binding signal (z-score) [4]: 1.12
- glycan array binding signal (z-score) [5]: 3.03
- glycan array binding signal (z-score) [6]: 2.22
- glycan array binding signal (z-score) [7]: -0.063
- glycan array binding signal (z-score) [8]: 1.43
- glycan array binding signal (z-score) [9]: 4.58
- glycan array binding signal (z-score) (Gal(a1-3)Gal(b1-4)Glc): -0.864
- glycan array binding signal (z-score) [10]: -0.809
- glycan array binding signal (z-score) [11]: -0.149
- glycan array binding signal (z-score) (Gal(a1-4)Gal(b1-4)GlcNAc): 0.091
- glycan array binding signal (z-score) (Gal(a1-4)GlcNAc): 0.322
- glycan array binding signal (z-score) [12]: 0.135
- glycan array binding signal (z-score) (Gal(b1-3)GlcNAc): 0.247
- glycan array binding signal (z-score) [13]: -0.979
- glycan array binding signal (z-score) [14]: 3
- glycan array binding signal (z-score) [15]: 0.212
- glycan array binding signal (z-score) (Gal3S(b1-4)Glc6S): 0.515
- glycan array binding signal (z-score) (GalNAc(a1-3)Gal): 0.334
- glycan array binding signal (z-score) (GalNAc(b1-3)GalNAc): 0.05
- glycan array binding signal (z-score) (GalNAc(b1-4)GlcNAc): 0.088
- glycan array binding signal (z-score) [16]: 0.098
- glycan array binding signal (z-score) [17]: -0.601
- glycan array binding signal (z-score) [18]: 0.375
- glycan array binding signal (z-score) (Kdn(a2-3)Gal(b1-3)GlcNAc): 0.128
- glycan array binding signal (z-score) [19]: -0.465
- glycan array binding signal (z-score) (Kdn(a2-6)Gal(b1-4)GlcNAc): -0.748
- glycan array binding signal (z-score) [20]: -0.753
- glycan array binding signal (z-score) (Man(a1-2)Man(a1-3)Man): -0.096
- glycan array binding signal (z-score) (Man(a1-3)[Man(a1-6)]Man): -0.136
- glycan array binding signal (z-score) [21]: 0.134
- glycan array binding signal (z-score) [22]: 6.97
- glycan array binding signal (z-score) (Neu5Ac(a2-6)Gal): 2.2
- glycan array binding signal (z-score) [23]: -0.94
- glycan array binding signal (z-score) (Neu5Ac(a2-6)GalNAc): -1.62
- glycan array binding signal (z-score) [24]: -0.781
- glycan array binding signal (z-score) (Neu5Ac(a2-8)Neu5Ac): 0.214
- glycan array binding signal (z-score) [25]: -0.835
